In PubChem BioAssay (NCI):
This is part of a sample that, as a whole, favours compounds with a hit. Of some 83,000 tested, about 20% had one in any assay.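 Note: values are percent growth. 100 is the growth of untreated cells, values between 100 and 0 indicate rising inhibition; between -100 and 0 indicates cell death.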 Calls of active or inactive are those of the source. Rule for the calls: active = growth percent below 10; inactive = the rest.

system: OVCAR-4 ovarian; assay: NCI-60 one-dose screen, 48 h (100 = growth as untreated, 0 = no growth, -100 = all killed); conditions: 10 µM unless noted

Row | Compound | growth
1 | CC(Br)C(O)c1cc2c(cc1Br)OCO2 (centres undefined) | 105% (inactive)
2 | OC1CC2c3ccccc3C1c1ccccc12 (centres undefined) | 100% (inactive)
3 | O=C(c1ccccc1)C(Cl)C(Cl)c1ccccc1 (centres undefined) | 41.2% (inactive)
4 | Cc1cc(Cl)ccc1OC(C)C(=O)Nc1nnc(C2CC2)s1 (centres undefined) | 104% (inactive)
5 | Cc1sc2nc(CSc3nnc(-c4ccco4)o3)[nH]c(=O)c2c1C | 105% (inactive)
6 | CCCCCCCCCCCCCCCCCCOc1cccc(CCOP(=O)(O)OCC[N+](C)(C)C)c1 | 91.4% (inactive)
7 | C=CCOc1ccc(/C(O)=C2\C(=O)C(=O)N(c3nccs3)C2c2ccccc2F)cc1 (centres undefined) | 81.3% (inactive)
8 | Cc1ccc(Oc2nc3ccccc3cc2-c2nnc(Cn3c(COc4ccccc4)nc4ccccc43)o2)cc1 | 53.9% (inactive)
9 | CCOC(=O)c1cc(/C(=N\O)c2cc(OC)c(OC)c(OC)c2)n2cc(C)cc(C)c12 | 20.7% (inactive)
10 | NC(=O)c1ccc2c(c1)OCO2 | 103% (inactive)
11 | NC(=O)NNC(=O)c1ccccc1 | 108% (inactive)
12 | C=C1C(=O)O[C@H]2[C@H]1CC/C(COC(=O)NCc1cc(OC)c(OC)c(OC)c1)=C\CC[C@@]1(C)O[C@@H]21 | 60.5% (inactive)
13 | Cc1cc(C(=O)O)c(N)c(C)n1 | 102% (inactive)
14 | O=C1CCC(=O)N1Cc1ccccc1 | 96.9% (inactive)
15 | COc1cc(NC(=O)CCl)ccc(=O)c1 | 75% (inactive)
16 | COc1ccc(/C=C/c2nc(N3CCOCC3)c3nc(Cl)c(Cl)cc3n2)cc1OC | 108% (inactive)
17 | CCCCCCCC/C=C\CCCCCCCCOc1ccccc1CCOP(=O)(O)OCC[N+](C)(C)C | 80.3% (inactive)
18 | COC(=O)c1ccc(C)cc1 | 105% (inactive)
19 | COc1ccc(/C(=N/O)c2cc(OC)c(OC)c(OC)c2)c(OC)c1N | 50% (inactive)
20 | COc1ccc(C2CC(=O)Nc3c2c(C)nn3-c2nc3ccccc3[nH]2)cc1OC (centres undefined) | 62% (inactive)
21 | C=C1C(=O)O[C@H]2[C@H]1CC/C(COC(=O)NCCc1cccc(OC)c1)=C\CC[C@@]1(C)O[C@@H]21 | 39.9% (inactive)
22 | COc1ccc(-c2cn[nH]c2-c2cc(OC)c3c(c2)OCCO3)cc1 | 73.7% (inactive)
23 | CCN(Cc1ccccc1)c1ccc(SC#N)cc1 | 50.5% (inactive)
24 | Cc1ccc2c(c1)C(C)Cc1c(ncnc1-n1cnc3ccccc31)N2C (centres undefined) | 30% (inactive)
25 | C=CCc1cc(Cl)cc2c(OC(C)=O)c(C(C)=O)c(-c3ccccc3)nc12 | 100% (inactive)
26 | CCCCCCOc1ccc(C2(Cl)c3ccccc3N(C)c3ccccc32)cc1 | 41.3% (inactive)
27 | CC(C)C[C@H](NC(=O)[C@H](Cc1ccccc1)n1ccc(N2CCCCC2)cc1=O)B(O)O | 39.3% (inactive)
28 | Cc1ccccc1C(=O)c1ccccc1C(=O)O | 114% (inactive)
29 | COc1ccc2c(c1)C=CC(C#N)N2C(=O)c1ccccc1 (centres undefined) | 25.4% (inactive)
